Each structure is given as a SMILES string. About 83,000 compounds went through this panel and 20% of them were active in at least one assay; those are over-represented in the sample as a whole.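 Cells were grown in 96-well plates and exposed to the test compound at a single concentration for 48 hours; results are reported as percent growth, with values below 10 considered active.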 Unmarked numbers belong to inactive results. Calls of active or inactive are those of the source.

For 37 molecules, growth results are on record in PubChem BioAssay (NCI).

The assay relates to HL-60(TB) leukemia. Put plainly: NCI-60 one-dose screen, 48 h (100 = growth as untreated, 0 = no growth, -100 = all killed). The note with it: 10 µM unless noted.
On to `O=C1CCC(N2Cc3c(NCc4ccc(-c5ccccc5)cc4)cccc3C2=O)C(=O)N1` (configuration not stated), for which the growth is 10.7%. In the case of `COc1cc(/C=C/C(=O)c2cnn(-c3cc(=O)[nH]c4ccc(C)cc34)c2C)cc(OC)c1OC`, the growth is -28.4% (active). Turning to `COc1ccccc1Nc1nnc(-c2c[nH]c3ccccc23)o1`, the growth was 2.38% (active).

`Cn1cc(/C=N/Nc2cccc(Cl)n2)c2ccccc21`: the growth is 56.6%.

In the case of `Cc1ccc(C2CC(c3ccc(S(=O)(=O)NCCNc4nc(N(C)C)nc(N5CCOCC5)n4)cc3)=Nc3c(N)nc(N)nc3N2)cc1` (configuration not stated), the growth is 35.8%. Take `C=C1CC[C@@H]2[C@]3(C)COC(c4cn[nH]c4-c4ccc(OC)cc4)O[C@@H]3CC[C@@]2(C)[C@@H]1C/C=C1/C(=O)OCC1O` (some centres not stated): the growth was 1.59% (active). To `COC(=O)c1cc(C(=O)C(C)(C)C)n2c3ccccc3c3ccccc3c12` belongs 90.4%; to `N#Cc1c(-c2ccc(Br)cc2)nc2n[nH]c(-c3ccc(Br)cc3)c2c1-c1ccc(F)cc1`, 80.4%; to `Cc1ccc(C(=O)CSc2nc3ccc(F)cc3c(=O)n2-c2ccc(Cl)cc2)cc1`, 117%. `CCCCCCCCOc1cccc(S(=O)(=O)Nc2ccc(C)cc2C(=O)O)c1`: the growth was 101%.

With `CSc1nc(-c2cccc(C)c2)c2cc(-c3ccccc3)n(C)c2n1`, the growth was -15.8% (active). In the case of `COc1cc2c(c(OC)c1OC)C(=O)CC(c1cccc(NC(=O)c3cc([N+](=O)[O-])ccc3Cl)c1)O2` (configuration not stated), the growth was 34.1%. As to `COc1ccc(C(=O)c2cc(C(C)=O)c3c(C)cc(C)cn23)cc1`, the growth is 78%. The figure for `COc1cc2c(cc1OC)/C(=C\c1sc(Nc3ccc(O)cc3)nc1O)C(C(=O)O)=N2` is -17.5% (active); for `CC(C)Sc1nc(NC2CC2)c(C#N)c(-c2ccccc2)n1` it is 98.1%. With `CC(C)Sc1nc(NCCc2c[nH]c3ccccc23)c(C#N)c(-c2ccccc2)n1`, the growth was 19.3%. In the case of `COC(=O)CSC1=C(C)C(=O)C(OC)=C(OC)C1=O`, the growth is 45.9%. Consider `COc1ccc2[nH]c(=O)c(CSc3ccccc3Nc3nccc(-c4ccc(C(F)(F)F)cc4)n3)cc2c1`, for which the growth is 1.94% (active). Regarding `Cc1cc(=O)oc2cc(OCCCCOc3ccc(/C=C/C(=O)Nc4cccc(Cl)c4)cc3)ccc12`, the growth is 97.3%. For `COc1c2c(cc3c1C(CCc1ccccc1)N(C)CC3)OCO2` (configuration not stated), the growth is -28.3% (active). As to `OC1CCC(Cn2c(C(F)(F)F)cc3c(Cl)ncnc32)CC1` (configuration not stated), the growth was -37.5% (active). To `CCCCSc1nc(Nc2ccc(S(N)(=O)=O)cc2)c(C#N)c(-c2cc(OC)c(OC)c(OC)c2)n1` belongs -28% (active).

Regarding `OCNc1ccc(-n2cnc3cc(-c4ccc(O)cc4)ccc32)cc1C(F)(F)F`, the growth was -2.45% (active). To `O=C1Nc2ccccc2/C1=C\c1ccc(OCC(=O)c2ccc(Br)cc2)cc1` belongs 40.4%; to `O=C(c1ccc(Cl)cc1)C1[C@H](c2ccc(Br)cc2)[C@@H](c2ccccc2)NC12C(=O)Nc1ccc(Br)cc12` (some centres not stated), -42.8% (active); to `O=c1cc(-c2ccccc2)oc2cc(OCCCCNCc3ccccc3)cc(O)c12`, -65.6% (active).

Turning to `O=C(O)CC1S/C(=N/N=C/c2nc3ccccc3s2)NC1=O` (configuration not stated), the growth is 98.4%. As for `O=C(NNC(=S)NC(=O)c1ccccc1)c1ccc(OCc2nc3ccc(Cl)cc3[nH]2)cc1`, the growth was 1.3% (active).

For `Cc1cc(=O)oc2cc(OCCCOc3ccc(/C=C/C(=O)Nc4ccccc4N)cc3)ccc12`, the growth is 1.53% (active). With `Cc1cccc2cc(-c3cc(-c4ccccc4)nc(=S)[nH]3)c(Cl)nc12`, the growth was 58.9%. The figure for `COc1ccc([C@H]2C(C(=O)c3ccc(Cl)cc3)C3(N[C@@H]2c2ccccc2)C(=O)Nc2ccccc23)cc1` (some centres not stated) is 29.2%. On to `N#Cc1c(-c2ccc(Cl)cc2)nc2n[nH]c(-c3ccc(Cl)cc3)c2c1-c1cccs1`, for which the growth was 23.7%. To `Cn1cc(-c2nc(N)nnc2-c2c[nH]c3ccc(Br)cc23)c2cccnc21` belongs 5.1% (active); to `CCCCCCCCCc1ccc(C(=O)Nc2cc(C)ccc2C(=O)OC)cc1`, 97.1%. On to `Nc1nnc(-c2c[nH]c3ncccc23)c(-c2c[nH]c3ccc(Br)cc23)n1`, for which the growth is 42%.

On to `Cc1nn(-c2ccccc2)c2ncn(CC(=O)N/N=C/c3ccccc3O)c(=O)c12`, for which the growth was 6.2% (active).

For the molecule `O=C(CSc1nnc(-c2ccc(-c3nc4ccccc4[nH]3)cc2)o1)Nc1ccc(Br)cc1`, the growth was 43.1%.
